This is part of a sample that, as a whole, favours compounds with a hit. Of some 83,000 tested, about 20% had one in any assay.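 Plates (96-well) were seeded with cells, treated with compound at one concentration, and incubated for 48 hours before percent growth was determined.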 A number with no mark means an inactive call. Activity calls are given as the source filed them. How the source made its calls: active means growth percent below 10; inactive means the rest.
These compounds were tested on TK-10 renal (assay: NCI-60 one-dose screen, 48 h (100 = growth as untreated, 0 = no growth, -100 = all killed)). Conditions: 10 µM unless noted.

`COc1ccc(-c2nc(SCCC(C)C)nc(N/N=C(/C)c3ccc(N)cc3)c2C#N)cc1` was tested. Which growth did it give?
The growth was 104%.

Which growth does the source give for `O=C(c1ccccc1)[C@@H](c1ccccc1)[C@]1(O)C(=O)Nc2ccccc21` here?
Its growth is 112%.

`CCOC(=O)C1=C(c2ccccc2)N=C2SC=C(c3cccc([N+](=O)[O-])c3)N2C1c1ccc(O)cc1` (centres undefined) was tested. Which growth did it give?
The growth was 104%.

`Cn1nc(-c2ccc(Cl)cc2)nc2c(=O)n(C)c(=O)nc1-2` was tested. Which growth did it give?
The growth was 70.3%.

How did the growth turn out when `COC1CC(O)C2=C(CC3C(/C(C)=C\CC=C(C)C)CCC3(C)O2)C1=O` (centres undefined) was run?
Its growth is 92.4%.

Which growth does the source give for `COc1cc(C(=O)/C=C/c2c(-c3cccs3)nc3sc(C)cn23)cc(OC)c1OC` here?
The growth was 8.26% (active).

Which growth does the source give for `CSc1nc(N)c2c(n1)NC(c1ccccc1)C1CCc3ccccc3C1=N2` (centres undefined) here?
Its growth is 112%.

`COC(=O)c1c(C)nc(C)c2c1C(=O)C(Br)=C(NCCCCO)C2=O` was tested. Which growth did it give?
The growth was 119%.

How did the growth turn out when `COc1ccc(S(=O)(=O)Oc2ccc(-c3sc4cc(OS(=O)(=O)c5ccc(OC)cc5)ccc4c3C(=O)c3ccc(OCCN4CCCCC4)cc3)cc2)cc1` was run?
The growth was 95%.

With `C=C(c1ccc(C(=O)O)c(F)c1)c1cc2c(cc1C)C(C)(C)C=CC2(C)C` as the compound, how does the growth read?
Its growth is 94.4%.

With `COc1cc(C2=Nc3c(N)nc(N)nc3NC(c3cccc(Nc4ccnc5cc(C(F)(F)F)ccc45)c3)C2)cc(OC)c1OC` (centres undefined) as the compound, how does the growth read?
Its growth is 108%.

What follows are compounds tested on CAKI-1 renal in the same assay as above. Conditions: 10 µM unless noted.

For `CN1CCN(CCCNC(=O)c2c3c(n4ccccc24)C(=O)c2ncccc2C3=O)CC1`, which growth is on record?
The growth was 75.4%.

How did the growth turn out when `CN1CCN(CC(=O)N(C)c2ccc(N=C(c3ccccc3)c3c(O)[nH]c4ccc([N+](=O)[O-])cc34)cc2)CC1` was run?
Its growth is 47.1%.

Which growth does the source give for `CCCCCCCCNc1ncnc2c1ncn2Cc1nnc2c3ccccc3c(Cl)nn12` here?
The growth was 16.7%.

With `CCN(CC)CCCNC(=O)c1c2c(n3ccccc13)C(=O)c1ncccc1C2=O` as the compound, how does the growth read?
Its growth is 11.8%.

How did the growth turn out when `CCCn1cnc2c(c1=N)C(c1ccc(Cl)cc1)c1sc3c(F)cccc3c1O2` (centres undefined) was run?
The growth was 70.6%.

With `Cc1ccc(C23CCC(=O)N2CCc2cncn23)cc1` (centres undefined) as the compound, how does the growth read?
Its growth is 107%.

Which growth does the source give for `O=C(COc1ccc(/C=C2\Oc3ccccc3C2=O)cc1)Nc1nccs1` here?
The growth was 68.9%.

Which growth does the source give for `Cc1c(C(=O)C(SC(=S)N2CCOCC2)SC(=S)N2CCOCC2)nnn1-c1ccc([N+](=O)[O-])cc1` here?
Its growth is 94.9%.

Which growth does the source give for `O=[N+]([O-])c1ccc(Oc2cccc3c(Oc4ccc([N+](=O)[O-])cc4[N+](=O)[O-])cccc23)c([N+](=O)[O-])c1` here?
Its growth is 89.2%.

How did the growth turn out when `CN(C)CCOc1ccc(/C(=C(/CCCCCCCCCC[P+](c2ccccc2)(c2ccccc2)c2ccccc2)c2ccccc2)c2ccccc2)cc1` was run?
Its growth is -93.2% (active).

Which growth does the source give for `CC1(C)CC[C@]2(CO)CC[C@]3(C)C(=CC[C@@H]4[C@@]5(C)CCNCC(C)(C)[C@@H]5CC[C@]43C)[C@@H]2C1` here?
Its growth is 67.3%.

Which growth does the source give for `COc1cc(/C=C2\CN(S(=O)(=O)c3ccc(C)cc3)C/C(=C\c3cc(CN4CCCC4)c(O)c(OC)c3)C2=O)cc(CN2CCCC2)c1O` here?
The growth was 23.9%.

How did the growth turn out when `Nc1ccc(Cl)c2c(=O)c3ccccc3[nH]c12` was run?
The growth was 77.7%.

For `COC(=O)c1sc(-c2ccc(C)cc2)cc1O`, which growth is on record?
Its growth is 94.3%.

For `CCOC(=O)CSc1nc2sc3c(c2c(=O)n1-c1ccccc1)CCCCC3`, which growth is on record?
Its growth is 102%.

`O=C1NCCS(=O)(=O)/C1=C\C=C\c1cccc(C(F)(F)F)c1` was tested. Which growth did it give?
The growth was 55.4%.

`COc1cccc2cc(N(C)c3ncnc4ccccc34)ccc12` was tested. Which growth did it give?
The growth was 10.8%.

Which growth does the source give for `Cc1[nH]c(C(=O)Nc2ccc(C(N)=O)cc2OC(C)C)c(Cl)c1Cl` here?
Its growth is 105%.

With `Nc1nc(N)c2c(n1)NC(c1cccc(Nc3ccnc4cc(C(F)(F)F)ccc34)c1)CC(c1ccc(Cl)cc1)=N2` (centres undefined) as the compound, how does the growth read?
The growth was 45.5%.

How did the growth turn out when `COC1=C(OC)C(=O)C(CCCCCCCCCCO)=C(C)C1=O` was run?
The growth was 61%.

With `O=C1c2c(c3c4cccnc4[nH]c3c3ccc4ccccc4c23)C(=O)N1O` as the compound, how does the growth read?
Its growth is 47%.

How did the growth turn out when `CCN1CCN(C(=O)[C@]23CC[C@@H](C)[C@H](C)[C@@H]2C2=CC[C@@H]4[C@@]5(C)C/C(=C/c6ccncc6)C(=O)C(C)(C)[C@@H]5CC[C@@]4(C)[C@]2(C)CC3)CC1` was run?
The growth was 43.6%.

Which growth does the source give for `C=CC(=O)Nc1ccc2ncnc(Nc3cccc(NS(=O)(=O)CCC)c3Cl)c2c1` here?
Its growth is 22.6%.

— PubChem BioAssay (NCI)
